Reference: the supplement of paper PMC11732987, “Enantioselective OTUD7B fragment discovery through chemoproteomics screening and high-throughput optimisation” (Communications Chemistry, 2025)

Columns and labels:
Assay in all cases: log2 ratio of Biotin-Ahx-Ub-VS probe labelling (fragment/DMSO); higher = less target engagement (more negative = stronger competition), active = hit call of the paper (q ≤ 0.05, log2 ratio ≤ -1)
Conditions in all cases: compound concentration: 200 uM; treatment time: 3 h
USP42 = biological target: T1, USP42 (UniProt Q9H9J4)
T1 sequence (whole entry): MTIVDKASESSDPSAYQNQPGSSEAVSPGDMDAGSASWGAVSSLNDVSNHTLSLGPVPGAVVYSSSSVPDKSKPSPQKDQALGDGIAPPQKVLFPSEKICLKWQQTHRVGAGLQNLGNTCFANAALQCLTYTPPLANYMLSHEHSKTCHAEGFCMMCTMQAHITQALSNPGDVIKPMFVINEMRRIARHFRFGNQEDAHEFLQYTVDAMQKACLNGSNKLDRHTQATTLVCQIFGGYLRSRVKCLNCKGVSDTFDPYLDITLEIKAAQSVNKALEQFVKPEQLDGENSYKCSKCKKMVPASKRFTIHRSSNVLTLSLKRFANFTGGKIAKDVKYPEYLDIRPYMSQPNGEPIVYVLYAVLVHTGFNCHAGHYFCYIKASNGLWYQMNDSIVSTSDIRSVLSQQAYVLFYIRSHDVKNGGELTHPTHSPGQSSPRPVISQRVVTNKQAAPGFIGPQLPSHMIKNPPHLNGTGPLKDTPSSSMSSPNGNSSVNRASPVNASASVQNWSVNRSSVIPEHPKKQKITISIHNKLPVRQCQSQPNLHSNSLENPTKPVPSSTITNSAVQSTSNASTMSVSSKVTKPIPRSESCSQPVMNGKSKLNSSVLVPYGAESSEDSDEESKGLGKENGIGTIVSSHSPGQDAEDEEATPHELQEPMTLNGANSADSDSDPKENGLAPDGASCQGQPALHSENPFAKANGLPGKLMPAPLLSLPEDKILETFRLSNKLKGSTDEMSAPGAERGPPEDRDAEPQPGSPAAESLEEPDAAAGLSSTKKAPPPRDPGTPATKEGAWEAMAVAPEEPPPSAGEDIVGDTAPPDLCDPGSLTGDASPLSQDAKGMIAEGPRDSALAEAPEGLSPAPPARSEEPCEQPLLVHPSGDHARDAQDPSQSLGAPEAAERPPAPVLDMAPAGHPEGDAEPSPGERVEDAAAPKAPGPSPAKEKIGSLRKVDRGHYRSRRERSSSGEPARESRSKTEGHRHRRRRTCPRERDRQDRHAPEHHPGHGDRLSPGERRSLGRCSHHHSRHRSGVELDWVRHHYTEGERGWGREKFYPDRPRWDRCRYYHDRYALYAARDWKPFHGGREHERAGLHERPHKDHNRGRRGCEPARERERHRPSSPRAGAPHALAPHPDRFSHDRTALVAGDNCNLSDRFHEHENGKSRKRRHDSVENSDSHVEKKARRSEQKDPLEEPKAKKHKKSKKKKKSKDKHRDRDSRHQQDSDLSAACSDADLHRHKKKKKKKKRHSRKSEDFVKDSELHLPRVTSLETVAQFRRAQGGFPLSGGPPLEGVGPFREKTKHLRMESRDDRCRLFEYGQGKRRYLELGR
Method in brief: (§1)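 Fragment (200 µM) or vehicle was incubated for 3 h with triplicate HEK293T lysate samples of 495 µg, which were then treated with Biotin-Ahx-Ub-VS at 0.5 µM final for 1 h. Labelled DUBs were enriched on NeutrAvidin, digested with LysC and trypsin, and analysed by diaPASEF LC-MS/MS. Values are average log2 fragment/vehicle ratios from an unpaired t-test on global-median-normalised Spectronaut label-free quantities, using proteins with ≥2 unique peptides.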

USP46 = USP46 (UniProt P62068)
Method in brief: as §1

USP47 = biological target: T2, USP47 (UniProt Q96K76)
T2 sequence (whole entry): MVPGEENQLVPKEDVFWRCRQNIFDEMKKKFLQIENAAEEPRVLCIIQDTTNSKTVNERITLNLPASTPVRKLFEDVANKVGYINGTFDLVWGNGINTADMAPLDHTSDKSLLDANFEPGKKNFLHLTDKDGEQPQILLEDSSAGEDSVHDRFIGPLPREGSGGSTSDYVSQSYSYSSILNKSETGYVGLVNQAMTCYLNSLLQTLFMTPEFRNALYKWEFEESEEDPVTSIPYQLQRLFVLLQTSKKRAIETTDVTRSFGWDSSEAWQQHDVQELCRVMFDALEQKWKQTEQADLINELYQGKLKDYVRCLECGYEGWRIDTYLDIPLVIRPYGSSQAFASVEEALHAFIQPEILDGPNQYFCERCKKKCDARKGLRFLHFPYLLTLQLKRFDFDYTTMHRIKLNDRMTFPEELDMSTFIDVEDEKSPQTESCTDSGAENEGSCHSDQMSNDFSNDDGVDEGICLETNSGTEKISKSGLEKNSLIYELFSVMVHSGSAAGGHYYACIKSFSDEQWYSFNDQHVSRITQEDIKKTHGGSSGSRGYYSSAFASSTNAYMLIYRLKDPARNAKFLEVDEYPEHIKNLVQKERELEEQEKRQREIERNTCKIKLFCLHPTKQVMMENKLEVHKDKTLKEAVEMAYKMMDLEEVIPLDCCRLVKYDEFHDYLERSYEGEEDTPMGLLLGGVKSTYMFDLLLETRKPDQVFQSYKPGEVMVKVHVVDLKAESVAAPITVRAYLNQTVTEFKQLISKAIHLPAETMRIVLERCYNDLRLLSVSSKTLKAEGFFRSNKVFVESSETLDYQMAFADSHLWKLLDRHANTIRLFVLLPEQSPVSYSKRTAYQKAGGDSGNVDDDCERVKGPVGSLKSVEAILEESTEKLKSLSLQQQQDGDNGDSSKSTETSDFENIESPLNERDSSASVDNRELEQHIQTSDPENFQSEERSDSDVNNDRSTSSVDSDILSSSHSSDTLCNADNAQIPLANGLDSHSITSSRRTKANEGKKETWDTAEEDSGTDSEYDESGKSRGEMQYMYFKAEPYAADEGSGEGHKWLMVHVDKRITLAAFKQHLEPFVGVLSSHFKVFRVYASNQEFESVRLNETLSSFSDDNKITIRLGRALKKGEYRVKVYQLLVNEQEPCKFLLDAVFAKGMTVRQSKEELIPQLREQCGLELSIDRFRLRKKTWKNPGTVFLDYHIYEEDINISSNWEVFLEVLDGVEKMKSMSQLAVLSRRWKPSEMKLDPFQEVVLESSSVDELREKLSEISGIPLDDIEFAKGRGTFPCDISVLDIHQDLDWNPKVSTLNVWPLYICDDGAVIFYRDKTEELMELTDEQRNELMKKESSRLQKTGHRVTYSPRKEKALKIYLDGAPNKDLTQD
Method in brief: as §1

USP48 = biological target: T3, USP48 (UniProt Q86UV5)
T3 sequence (whole entry): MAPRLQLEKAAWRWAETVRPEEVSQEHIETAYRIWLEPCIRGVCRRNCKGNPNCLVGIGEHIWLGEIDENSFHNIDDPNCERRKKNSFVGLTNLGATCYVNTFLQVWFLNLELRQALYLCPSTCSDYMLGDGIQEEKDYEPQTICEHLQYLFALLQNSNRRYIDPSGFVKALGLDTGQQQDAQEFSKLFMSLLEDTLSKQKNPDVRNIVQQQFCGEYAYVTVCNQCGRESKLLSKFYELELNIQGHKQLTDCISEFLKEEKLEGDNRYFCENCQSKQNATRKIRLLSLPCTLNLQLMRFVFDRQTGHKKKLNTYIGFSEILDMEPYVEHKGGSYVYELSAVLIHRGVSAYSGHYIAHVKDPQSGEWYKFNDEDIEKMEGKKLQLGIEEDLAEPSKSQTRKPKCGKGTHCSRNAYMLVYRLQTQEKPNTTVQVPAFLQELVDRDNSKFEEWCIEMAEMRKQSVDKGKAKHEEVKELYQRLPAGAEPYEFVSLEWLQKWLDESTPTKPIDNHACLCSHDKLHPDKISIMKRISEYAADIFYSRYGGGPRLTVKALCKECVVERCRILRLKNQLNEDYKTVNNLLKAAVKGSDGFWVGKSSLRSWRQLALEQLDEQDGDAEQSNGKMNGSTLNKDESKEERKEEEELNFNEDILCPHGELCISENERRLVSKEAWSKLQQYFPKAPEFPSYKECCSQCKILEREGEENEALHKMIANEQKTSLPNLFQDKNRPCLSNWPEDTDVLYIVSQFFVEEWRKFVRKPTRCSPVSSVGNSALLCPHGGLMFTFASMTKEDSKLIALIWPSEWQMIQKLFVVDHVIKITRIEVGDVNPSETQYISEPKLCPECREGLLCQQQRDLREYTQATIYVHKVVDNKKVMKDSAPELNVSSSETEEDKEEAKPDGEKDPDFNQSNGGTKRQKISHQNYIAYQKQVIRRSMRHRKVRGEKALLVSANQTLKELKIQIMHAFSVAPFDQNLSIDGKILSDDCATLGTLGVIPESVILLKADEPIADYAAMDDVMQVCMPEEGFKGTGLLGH
Method in brief: as §1

USP5 = biological target: T4, USP5 (UniProt P45974)
T4 sequence (whole entry): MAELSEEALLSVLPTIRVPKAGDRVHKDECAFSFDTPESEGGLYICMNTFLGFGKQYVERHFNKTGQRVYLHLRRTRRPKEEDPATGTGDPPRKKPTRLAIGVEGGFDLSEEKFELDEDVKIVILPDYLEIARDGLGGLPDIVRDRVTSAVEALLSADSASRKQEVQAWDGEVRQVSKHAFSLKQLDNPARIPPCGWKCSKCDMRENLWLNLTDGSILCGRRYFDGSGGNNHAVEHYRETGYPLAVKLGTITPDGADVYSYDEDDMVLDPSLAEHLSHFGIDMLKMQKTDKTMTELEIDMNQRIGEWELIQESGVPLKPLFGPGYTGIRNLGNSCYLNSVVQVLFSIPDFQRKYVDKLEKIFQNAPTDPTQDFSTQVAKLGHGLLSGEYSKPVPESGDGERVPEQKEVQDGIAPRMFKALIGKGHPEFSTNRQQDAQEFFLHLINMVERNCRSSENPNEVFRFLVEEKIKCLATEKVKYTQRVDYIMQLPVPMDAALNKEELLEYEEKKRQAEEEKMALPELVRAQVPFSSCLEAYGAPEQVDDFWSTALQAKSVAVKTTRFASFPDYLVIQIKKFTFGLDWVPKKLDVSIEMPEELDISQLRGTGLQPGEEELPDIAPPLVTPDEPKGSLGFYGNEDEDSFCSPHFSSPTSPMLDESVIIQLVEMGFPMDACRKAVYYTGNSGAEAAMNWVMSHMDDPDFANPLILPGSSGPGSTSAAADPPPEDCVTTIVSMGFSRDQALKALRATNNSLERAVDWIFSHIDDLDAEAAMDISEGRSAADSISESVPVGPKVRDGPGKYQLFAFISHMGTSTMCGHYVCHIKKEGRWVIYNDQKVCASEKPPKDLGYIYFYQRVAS
Method in brief: as §1

USP54 = USP54 (UniProt Q70EL1)
Method in brief: as §1

USP7 = USP7 (UniProt Q93009)
Method in brief: as §1

USP8 = biological target: T5, USP8 (UniProt P40818)
T5 sequence (whole entry): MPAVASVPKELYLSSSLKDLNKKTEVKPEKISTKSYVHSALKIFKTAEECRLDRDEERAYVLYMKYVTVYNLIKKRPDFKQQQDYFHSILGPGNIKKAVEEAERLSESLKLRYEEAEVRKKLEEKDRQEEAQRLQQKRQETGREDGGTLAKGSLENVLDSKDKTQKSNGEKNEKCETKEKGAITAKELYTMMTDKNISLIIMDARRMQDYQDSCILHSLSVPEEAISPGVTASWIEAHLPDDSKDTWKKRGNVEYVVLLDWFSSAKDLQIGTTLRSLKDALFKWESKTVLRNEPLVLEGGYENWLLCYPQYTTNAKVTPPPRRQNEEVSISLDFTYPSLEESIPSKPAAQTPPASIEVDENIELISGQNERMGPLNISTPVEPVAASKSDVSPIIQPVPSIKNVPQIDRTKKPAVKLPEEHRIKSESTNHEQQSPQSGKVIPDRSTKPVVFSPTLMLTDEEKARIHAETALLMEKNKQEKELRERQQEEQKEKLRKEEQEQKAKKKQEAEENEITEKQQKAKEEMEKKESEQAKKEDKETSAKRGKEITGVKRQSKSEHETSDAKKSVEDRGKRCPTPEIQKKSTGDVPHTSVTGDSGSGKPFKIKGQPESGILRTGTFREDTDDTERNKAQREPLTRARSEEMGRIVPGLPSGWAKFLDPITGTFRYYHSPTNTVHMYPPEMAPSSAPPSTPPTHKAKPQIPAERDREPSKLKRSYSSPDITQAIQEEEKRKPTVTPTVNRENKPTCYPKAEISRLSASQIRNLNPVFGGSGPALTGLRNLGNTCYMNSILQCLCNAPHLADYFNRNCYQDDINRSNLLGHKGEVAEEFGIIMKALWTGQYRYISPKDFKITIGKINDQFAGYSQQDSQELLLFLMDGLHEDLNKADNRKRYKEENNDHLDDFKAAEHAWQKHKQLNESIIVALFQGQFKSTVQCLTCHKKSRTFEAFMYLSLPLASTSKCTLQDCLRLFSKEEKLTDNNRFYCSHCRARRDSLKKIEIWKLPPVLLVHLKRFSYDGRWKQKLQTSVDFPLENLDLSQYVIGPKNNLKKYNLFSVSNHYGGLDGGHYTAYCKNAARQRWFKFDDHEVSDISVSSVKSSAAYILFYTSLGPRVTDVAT
Method in brief: as §1

Measured: log2 ratio of Biotin-Ahx-Ub-VS probe labelling

USP46, sequence (P62068 whole entry): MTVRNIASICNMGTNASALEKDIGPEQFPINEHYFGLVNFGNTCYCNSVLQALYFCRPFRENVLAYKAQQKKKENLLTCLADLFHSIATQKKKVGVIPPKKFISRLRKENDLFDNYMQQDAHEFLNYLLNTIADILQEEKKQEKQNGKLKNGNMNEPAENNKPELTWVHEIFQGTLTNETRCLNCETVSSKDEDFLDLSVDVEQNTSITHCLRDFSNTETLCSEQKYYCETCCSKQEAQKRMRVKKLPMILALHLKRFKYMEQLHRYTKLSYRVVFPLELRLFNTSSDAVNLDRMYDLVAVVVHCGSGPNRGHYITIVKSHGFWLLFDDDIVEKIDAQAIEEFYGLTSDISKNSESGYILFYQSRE
USP7, sequence (Q93009 whole entry, looked up): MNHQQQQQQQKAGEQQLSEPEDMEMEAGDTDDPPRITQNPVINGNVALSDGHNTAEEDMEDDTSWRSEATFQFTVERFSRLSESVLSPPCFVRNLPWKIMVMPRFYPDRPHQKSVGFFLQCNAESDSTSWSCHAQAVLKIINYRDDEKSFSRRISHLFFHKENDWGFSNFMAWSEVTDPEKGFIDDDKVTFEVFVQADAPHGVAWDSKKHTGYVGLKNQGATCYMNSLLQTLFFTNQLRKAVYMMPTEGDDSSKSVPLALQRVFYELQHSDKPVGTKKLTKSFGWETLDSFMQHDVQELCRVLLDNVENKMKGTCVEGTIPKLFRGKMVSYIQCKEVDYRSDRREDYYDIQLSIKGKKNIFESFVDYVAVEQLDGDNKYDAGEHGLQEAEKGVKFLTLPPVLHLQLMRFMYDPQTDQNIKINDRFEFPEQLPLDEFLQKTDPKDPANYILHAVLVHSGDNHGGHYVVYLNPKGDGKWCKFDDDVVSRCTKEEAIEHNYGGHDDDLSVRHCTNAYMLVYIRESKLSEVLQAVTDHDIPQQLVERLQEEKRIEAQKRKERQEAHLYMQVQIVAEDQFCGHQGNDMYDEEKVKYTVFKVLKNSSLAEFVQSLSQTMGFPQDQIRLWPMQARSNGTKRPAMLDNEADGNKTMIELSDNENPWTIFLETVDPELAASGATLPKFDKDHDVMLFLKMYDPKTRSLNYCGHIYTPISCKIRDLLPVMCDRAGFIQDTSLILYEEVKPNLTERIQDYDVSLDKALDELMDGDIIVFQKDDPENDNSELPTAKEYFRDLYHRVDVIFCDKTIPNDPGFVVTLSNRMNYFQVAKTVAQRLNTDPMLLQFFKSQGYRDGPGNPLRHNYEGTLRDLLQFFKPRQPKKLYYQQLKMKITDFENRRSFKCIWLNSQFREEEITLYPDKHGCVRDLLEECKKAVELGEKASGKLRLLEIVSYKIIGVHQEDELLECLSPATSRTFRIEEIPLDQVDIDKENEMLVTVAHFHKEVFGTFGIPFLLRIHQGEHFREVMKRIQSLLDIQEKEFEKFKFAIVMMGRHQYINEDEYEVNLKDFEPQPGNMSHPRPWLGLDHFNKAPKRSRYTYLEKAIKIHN
USP54, sequence (Q70EL1 whole entry): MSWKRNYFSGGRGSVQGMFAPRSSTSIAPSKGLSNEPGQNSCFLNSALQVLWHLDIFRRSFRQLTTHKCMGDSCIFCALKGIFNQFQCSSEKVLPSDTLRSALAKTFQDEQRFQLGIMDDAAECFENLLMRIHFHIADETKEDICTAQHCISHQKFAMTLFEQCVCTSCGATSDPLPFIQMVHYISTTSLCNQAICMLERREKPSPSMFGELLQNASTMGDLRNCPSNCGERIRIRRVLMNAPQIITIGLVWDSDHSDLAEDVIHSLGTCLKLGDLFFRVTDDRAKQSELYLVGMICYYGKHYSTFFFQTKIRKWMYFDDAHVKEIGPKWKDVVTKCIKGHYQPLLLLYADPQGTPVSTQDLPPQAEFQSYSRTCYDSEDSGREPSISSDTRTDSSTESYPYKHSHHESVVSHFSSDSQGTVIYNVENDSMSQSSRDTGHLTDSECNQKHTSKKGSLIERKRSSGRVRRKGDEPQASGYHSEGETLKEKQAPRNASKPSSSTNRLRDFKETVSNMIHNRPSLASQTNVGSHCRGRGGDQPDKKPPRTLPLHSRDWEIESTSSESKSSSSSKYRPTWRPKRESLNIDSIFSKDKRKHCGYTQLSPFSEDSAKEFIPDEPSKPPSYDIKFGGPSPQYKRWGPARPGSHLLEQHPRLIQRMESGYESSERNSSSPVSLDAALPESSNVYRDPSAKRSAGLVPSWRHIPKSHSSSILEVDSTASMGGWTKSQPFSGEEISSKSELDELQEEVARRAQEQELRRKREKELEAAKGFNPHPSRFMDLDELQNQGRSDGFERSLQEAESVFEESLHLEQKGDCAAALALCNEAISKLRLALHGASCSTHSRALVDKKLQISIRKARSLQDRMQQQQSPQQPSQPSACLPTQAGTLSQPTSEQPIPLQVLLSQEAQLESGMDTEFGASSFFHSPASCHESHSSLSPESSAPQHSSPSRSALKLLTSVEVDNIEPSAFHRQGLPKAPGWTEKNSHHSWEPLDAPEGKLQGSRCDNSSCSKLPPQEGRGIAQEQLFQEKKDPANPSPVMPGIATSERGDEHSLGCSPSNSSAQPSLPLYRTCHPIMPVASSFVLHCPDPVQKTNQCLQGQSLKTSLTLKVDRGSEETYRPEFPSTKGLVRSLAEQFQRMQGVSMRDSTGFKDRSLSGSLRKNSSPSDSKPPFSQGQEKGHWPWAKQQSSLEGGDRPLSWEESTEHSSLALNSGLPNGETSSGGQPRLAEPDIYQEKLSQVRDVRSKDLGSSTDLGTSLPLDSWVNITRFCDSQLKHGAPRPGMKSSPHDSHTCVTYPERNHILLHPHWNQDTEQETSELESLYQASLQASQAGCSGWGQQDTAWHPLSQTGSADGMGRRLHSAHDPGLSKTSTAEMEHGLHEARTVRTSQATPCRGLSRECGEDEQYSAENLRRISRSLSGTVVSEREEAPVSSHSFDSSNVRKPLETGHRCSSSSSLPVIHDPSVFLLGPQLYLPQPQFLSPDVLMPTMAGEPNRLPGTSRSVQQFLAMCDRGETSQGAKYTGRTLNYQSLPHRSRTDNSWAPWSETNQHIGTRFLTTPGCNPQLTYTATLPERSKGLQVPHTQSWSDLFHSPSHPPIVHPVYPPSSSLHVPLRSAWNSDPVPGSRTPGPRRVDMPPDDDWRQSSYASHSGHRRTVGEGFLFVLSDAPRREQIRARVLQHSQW

CN(C)S(=O)(=O)c1ccccc1CNC(=O)CCl
inactive: USP42 0.185 | USP46 0.0777 | USP47 -0.336 | USP48 -0.169 | USP5 0.419 | USP54 0.535 | USP7 -0.218 | USP8 -0.15
